From PubChem BioAssay (NCI) come the findings set out here.

The panel holds about 83,000 compounds, 20% with a hit somewhere; the sample as a whole holds those more often.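 Single-concentration screen, 48 h exposure, 96-well plates. Endpoint: percent growth. Below 10 = active.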 Unmarked numbers belong to inactive results. Activity calls are given as the source filed them.

Test systems include HCT-15 colon; HT29 colon; SNB-75 CNS; SNB-19 CNS; U251 CNS; PC-3 prostate; SK-MEL-5 melanoma; UACC-62 melanoma; LOX IMVI melanoma; SK-MEL-28 melanoma.
What all share (experiment): NCI-60 one-dose screen, 48 h (100 = growth as untreated, 0 = no growth, -100 = all killed)
Common to all, as to details: 10 µM unless noted

With `Clc1ccc(C2=Nn3c(nnc3-c3cc(Cl)cc(Cl)c3Cl)SC2)cc1`, the growth with HCT-15 colon was 32.3%; in the assay with HT29 colon, 6.41% (active); in the assay with SNB-75 CNS, 31.7%; in the assay on SNB-19 CNS, 32.8%; with U251 CNS it was 20.9%; in the assay on PC-3 prostate, 20.2%. The growth in the assay on SK-MEL-5 melanoma was 0.698% (active); in the assay with UACC-62 melanoma, 31.9%; in the assay on LOX IMVI melanoma it was 39.8%; in the assay with SK-MEL-28 melanoma, 62.1%.
Take `N#C/C(Sc1nc2sc3c(c2c(=O)n1Cc1ccccc1)CCCC3)=C1/SC=C(c2ccc(Cl)cc2)N1c1ccccc1`: the growth is 117% with HCT-15 colon; 98.7% in the assay with HT29 colon; 71.2% with SNB-75 CNS; 82.3% with SNB-19 CNS; 72.8% with U251 CNS; 84.2% in the assay with PC-3 prostate. Also, the growth is 95.9% in the assay with SK-MEL-5 melanoma, 90.3% in the assay with UACC-62 melanoma, 82.1% in the assay on LOX IMVI melanoma and 109% in the assay with SK-MEL-28 melanoma.
For the molecule `O=C1C(Nc2ccc(Br)cc2)=C(I)C(=O)c2ncccc21`, the growth is 6.76% (active) in the assay on HCT-15 colon; 54.7% with HT29 colon; 26.4% in the assay on SNB-75 CNS; 68.3% with SNB-19 CNS; 32% in the assay with U251 CNS; 39.3% with PC-3 prostate. Besides, the growth was -17.7% (active) in the assay on SK-MEL-5 melanoma, 9.48% (active) in the assay on UACC-62 melanoma, -3% (active) in the assay with LOX IMVI melanoma and 63.7% in the assay with SK-MEL-28 melanoma.
With `COc1cc(OCc2cccc(-c3ccccc3)c2C)cc(OC)c1CN1CCCCC1C(=O)NCCOCCOCCN` (stereo not given), the growth in the assay with HCT-15 colon was 87.9%; in the assay on HT29 colon it was 5.46% (active); in the assay on SNB-75 CNS, 73.8%; with SNB-19 CNS, 67.9%; in the assay with U251 CNS, 25.7%; in the assay on PC-3 prostate, 74.6%. The growth was 87.2% in the assay on SK-MEL-5 melanoma, 99.4% in the assay on UACC-62 melanoma, -73.7% (active) in the assay on LOX IMVI melanoma and 87.7% with SK-MEL-28 melanoma.
Take `CC(C)n1nc(-c2ccc3oc(N)nc3c2)c2c(N)ncnc21`: the growth in the assay with HCT-15 colon was 0.972% (active); in the assay on HT29 colon, 4.07% (active); in the assay with SNB-75 CNS it was -51.4% (active); in the assay with SNB-19 CNS it was 0.364% (active); with U251 CNS, 1.15% (active); in the assay on PC-3 prostate, 0.237% (active). Besides, the growth in the assay on SK-MEL-5 melanoma was -40.3% (active); with UACC-62 melanoma, -45% (active); in the assay on LOX IMVI melanoma, -16.4% (active); with SK-MEL-28 melanoma, -24% (active).
On to `COc1cc2c(c(OC)c1OC)CCC(c1cccc(C(=O)Nc3ccccc3Br)c1)O2` (stereo not given), for which the growth in the assay on HCT-15 colon was 92%; in the assay on HT29 colon, 82.4%; in the assay on SNB-75 CNS it was 65.8%; with SNB-19 CNS it was 90.1%; in the assay with U251 CNS, 90.7%; with PC-3 prostate it was 76.1%. Moreover, the growth is 86.3% in the assay on SK-MEL-5 melanoma, 66.2% in the assay with UACC-62 melanoma, 90.2% in the assay on LOX IMVI melanoma and 94.6% in the assay on SK-MEL-28 melanoma.
As to `C#CCOc1cccc(-c2ncnc3cc(NC(=O)CCl)ccc23)c1`, the growth with HCT-15 colon was -32.9% (active); in the assay with HT29 colon, -70.7% (active); in the assay with SNB-75 CNS, 18%; with SNB-19 CNS, 7.8% (active); in the assay on U251 CNS, -93.7% (active); in the assay with PC-3 prostate, -15.9% (active). Further, the growth in the assay with SK-MEL-5 melanoma was -86% (active); in the assay on UACC-62 melanoma, -41.7% (active); in the assay with LOX IMVI melanoma, -83.7% (active); with SK-MEL-28 melanoma it was 20.2%.
Turning to `O=C(c1ccc(F)cc1)C1CCN(CCn2c(=O)[nH]c3ccccc3c2=O)CC1`, the growth is 105% in the assay on HCT-15 colon; 98.4% in the assay with HT29 colon; 92.6% with SNB-75 CNS; 110% with SNB-19 CNS; 101% in the assay on U251 CNS; 87.4% with PC-3 prostate. The growth in the assay with SK-MEL-5 melanoma was 94.2%; in the assay with UACC-62 melanoma, 102%; in the assay on LOX IMVI melanoma, 98.7%; in the assay on SK-MEL-28 melanoma, 108%.
Turning to `O=C(Nc1ccc2c(c1)-c1ccccc1C2)C1CC(=O)N(c2ccc3c(c2)OCO3)C1` (stereo not given), the growth is 89.3% [50 µM] in the assay on HCT-15 colon; 64.6% [50 µM] in the assay with HT29 colon; -2.42% [50 µM] (active) with SNB-75 CNS; 46.4% [50 µM] in the assay on SNB-19 CNS; 19% [50 µM] in the assay with U251 CNS; 33.1% [50 µM] with PC-3 prostate. Also, the growth in the assay with SK-MEL-5 melanoma is 56% [50 µM]; in the assay on UACC-62 melanoma, 44.3% [50 µM]; in the assay with LOX IMVI melanoma, 63.1% [50 µM]; with SK-MEL-28 melanoma it was 33.4% [50 µM].
In the case of `CCN1C(=O)N(CC)C2C1NC(=S)N2/N=C/C=C/c1cccs1` (stereo not given), the growth in the assay with HCT-15 colon was 15.5%; in the assay on HT29 colon, 5.58% (active); with SNB-75 CNS it was 1.94% (active); in the assay with SNB-19 CNS it was 27%; in the assay on U251 CNS, 18.4%; with PC-3 prostate it was 35.2%. Moreover, the growth with SK-MEL-5 melanoma was 23.4%; with UACC-62 melanoma it was 24.5%; with LOX IMVI melanoma it was 26.7%; in the assay with SK-MEL-28 melanoma it was 49.2%.
For `c1ccc(-c2nc(N3CCNCC3)c3oc(-c4ccccc4)nc3n2)cc1`, the growth is -75.6% (active) in the assay with HCT-15 colon; -26.2% (active) in the assay with HT29 colon; -95.9% (active) in the assay with SNB-75 CNS; -27.9% (active) in the assay with SNB-19 CNS; -57% (active) in the assay with U251 CNS; -27.9% (active) with PC-3 prostate. In addition, the growth in the assay on SK-MEL-5 melanoma is -93.3% (active); in the assay with UACC-62 melanoma, -82% (active); with LOX IMVI melanoma it was -81.9% (active); with SK-MEL-28 melanoma, -95% (active).
As for `Cc1ccc(S(=O)(=O)N(CCC(=O)O)c2ccccc2)cc1`, the growth in the assay on HCT-15 colon is 102%; in the assay on HT29 colon, 110%; with SNB-75 CNS, 118%; in the assay with SNB-19 CNS, 109%; in the assay on U251 CNS, 102%; in the assay on PC-3 prostate, 101%. The growth in the assay on SK-MEL-5 melanoma is 112%; in the assay with UACC-62 melanoma, 104%; with LOX IMVI melanoma, 97.3%; in the assay with SK-MEL-28 melanoma it was 119%.
In the case of `C=CCn1c(SCC(=O)Nc2ccc(C(=O)/C=C/c3cc(OC)c(OC)c(OC)c3)cc2)nnc1-c1cc(-c2ccc(S(N)(=O)=O)cc2)nc2ccccc12`, the growth was 97.7% in the assay with HCT-15 colon; 98.1% with HT29 colon; 77.2% in the assay on SNB-75 CNS; 74.2% in the assay on SNB-19 CNS; 58.9% in the assay with U251 CNS; 84.1% with PC-3 prostate. The growth in the assay with SK-MEL-5 melanoma is 87.6%; in the assay with UACC-62 melanoma, 74.7%; in the assay on LOX IMVI melanoma, 73%; in the assay on SK-MEL-28 melanoma it was 103%.
